# Source: PubChem BioAssay (NCI)
# Values joined by “and” are separate entries in the source; they are usually repeats but may differ in a detail not shown here. Equal values may be shown once. About 83,000 compounds went through this panel and 20% of them were active in at least one assay; those are over-represented in the sample as a whole.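 Treatment: one concentration, 48 hours, 96-well format. Scoring: percent growth, with anything below 10 considered active.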 Active and inactive are the calls of the source.
# Key:
# Assay in all cases: NCI-60 one-dose screen, 48 h (100 = growth as untreated, 0 = no growth, -100 = all killed)
# Conditions in all cases: 10 µM unless noted
# DU-145 prostate = test system: DU-145 prostate
# K-562 leukemia = test system: K-562 leukemia
# MALME-3M melanoma = test system: MALME-3M melanoma
# MDA-MB-231 breast = test system: MDA-MB-231 breast
# RXF 393 renal = test system: RXF 393 renal
# SF-268 CNS = test system: SF-268 CNS
# SF-295 CNS = test system: SF-295 CNS
# SF-539 CNS = test system: SF-539 CNS
# UACC-257 melanoma = test system: UACC-257 melanoma
# M14 melanoma = test system: M14 melanoma
Structure (SMILES),growth (DU-145 prostate),growth (K-562 leukemia),growth (MALME-3M melanoma),growth (MDA-MB-231 breast),growth (RXF 393 renal),growth (SF-268 CNS),growth (SF-295 CNS),growth (SF-539 CNS),growth (UACC-257 melanoma),growth (M14 melanoma)
CCCCn1c(C(=O)c2c[nH]c3ccccc23)n[nH]c1=S,104% (inactive),76.1% (inactive),111% (inactive),96.4% (inactive),107% (inactive),96.9% (inactive),103% (inactive),102% (inactive),94.8% (inactive),92.4% (inactive)
Fc1ccccc1-c1cnn2cc(-c3ccccc3)cnc12,110% (inactive),83.5% (inactive),109% (inactive),108% (inactive),94.9% (inactive),88.9% (inactive),98.2% (inactive),103% (inactive),110% (inactive),105% (inactive)
C#Cc1cc(C(=O)Nc2ccc(CN3CCN(C)CC3)c(C(F)(F)F)c2)ccc1C,85.8% (inactive),7.97% (active),23.6% (inactive),59.2% (inactive),76.3% (inactive),82.5% (inactive),77% (inactive),44% (inactive),-32.9% (active),-70.4% (active)
CCN(c1cc(-c2ccc(CN3CCC(/C=C/S(=O)(=O)c4ccccc4)CC3)cc2)cc(C(=O)NCc2c(C)cc(C)[nH]c2=O)c1C)C1CCOCC1,78.9% (inactive),40.6% (inactive),67% (inactive),67.3% (inactive),17.7% (inactive),66.5% (inactive),84.8% (inactive),59.3% (inactive),75.4% (inactive),85.1% (inactive)
CC(=O)c1c(C)nc2ccccc2c1/C=C/c1cccc(C)c1,88.2% (inactive),16.1% (inactive),82.9% (inactive),63.5% (inactive),73.1% (inactive),81.9% (inactive),58% (inactive),61.7% (inactive),73.5% (inactive),46.3% (inactive)
COc1ccc(C/C(C)=C(/c2ccc(OCCN3CCCCCC3)cc2)c2ccc(OC(=O)c3ccccc3)cc2)cc1,114% (inactive),89.7% (inactive),104% (inactive),104% (inactive),124% (inactive),106% (inactive),96.1% (inactive),96.8% (inactive),100% (inactive),95.3% (inactive)
CCCCCCCCCCCCCCCCCCOc1cccc(CC(=O)OCC[N+](CC)(CC)CC)c1,73.8% (inactive),31.8% (inactive),74.1% (inactive),41.4% (inactive),8.82% (active),61.7% (inactive),40.9% (inactive),51.1% (inactive),114% (inactive),42.3% (inactive)
N#C/C(=C\c1ccc(Br)cc1)n1nnc2c(F)cccc21,5.36% (active),12% (inactive),-2.35% (active),-10.6% (active),-57.9% (active),20.3% (inactive),24.7% (inactive),-7.82% (active),-10.7% (active),2.49% (active)
CCCN1C(=O)/C(=c2\sc3n(c2=O)NC2C(N=3)N(CC)C(=O)N2CC)c2ccccc21 (stereo not given),33.5% (inactive),13.7% (inactive),61.8% (inactive),24.4% (inactive),-3.07% (active),70% (inactive),39.6% (inactive),1.12% (active),47.5% (inactive),23.3% (inactive)
O=C(/C=C/c1ccc([N+](=O)[O-])cc1)c1ccccc1,97.3% (inactive),44.1% (inactive),107% (inactive),102% (inactive),91.1% (inactive),92% (inactive),93.4% (inactive),92.3% (inactive),89.1% (inactive),92.2% (inactive)
COc1ccc(-c2cc3cnc4ccccc4c3oc2=O)cc1,97.8% (inactive),28.1% (inactive),97% (inactive),88.2% (inactive),86.5% (inactive),99.7% (inactive),96.7% (inactive),102% (inactive),96.4% (inactive),106% (inactive)
COc1cc2ncnc(Nc3ccc(F)c(Cl)c3)c2cc1OCC(=O)N1CCCCC1,53.8% (inactive),73.6% (inactive),99.1% (inactive),105% (inactive),84.8% (inactive),80% (inactive),92.1% (inactive),104% (inactive),101% (inactive),85.5% (inactive)
Cc1ccc(-c2nc(SCC(=O)c3ccc(C#N)cc3)[nH]c(=O)c2C#N)cc1,102% (inactive),96.3% (inactive),99.2% (inactive),100% (inactive),117% (inactive),96% (inactive),103% (inactive),92.2% (inactive),100% (inactive),96.7% (inactive)
Nc1nc(Nc2ccc(F)cc2)nn1C(=O)c1cc(Cl)ccc1Cl,78.8% (inactive),97.4% (inactive),108% (inactive),88.2% (inactive),21.8% (inactive),74.9% (inactive),94.3% (inactive),72.8% (inactive),106% (inactive),86.8% (inactive)
CCOC(=O)c1cnn(CC(O)CC)c1NC(=O)NCc1ccccc1C(F)(F)F (stereo not given),109% (inactive),88.5% (inactive),103% (inactive),105% (inactive),119% (inactive),100% (inactive),90.7% (inactive),99.1% (inactive),103% (inactive),88.2% (inactive)
C/C=C(/C)C(=O)O[C@@H]1CC(C)(C)CC2C34OC(=O)[C@@]21CC[C@@]3(C)[C@]1(C)CCC2C(C)(C)C(=O)CC[C@]2(C)C1C[C@@H]4Cl (stereo not given in full),104% (inactive),85.6% (inactive),90.8% (inactive),93.4% (inactive),108% (inactive),93% (inactive),97.3% (inactive),85% (inactive),89.8% (inactive),93.1% (inactive)
COc1c(F)cc(-n2c(C(=O)N3CC(F)C3)cc3cccnc32)cc1F,106% (inactive),95.5% (inactive),121% (inactive),96.5% (inactive),107% (inactive),94.9% (inactive),102% (inactive),98% (inactive),102% (inactive),119% (inactive)
NS(=O)(=O)OCC1OC(n2cnc3cncnc32)C(O)C1O (stereo not given),13.2% [0.1 µM] (inactive),9.29% [0.1 µM] (active) and 7.85% [0.1 µM] (active),81.6% [0.1 µM] (inactive) and 50.7% [0.1 µM] (inactive),-25.1% [0.1 µM] (active) and -14.3% [0.1 µM] (active),11.7% [0.1 µM] (inactive) and 1.25% [0.1 µM] (active),9.46% [0.1 µM] (active) and 13.5% [0.1 µM] (inactive),24% [0.1 µM] (inactive),-2.66% [0.1 µM] (active) and -4.82% [0.1 µM] (active),60.8% [0.1 µM] (inactive) and 58.2% [0.1 µM] (inactive),31.1% [0.1 µM] (inactive) and 16.6% [0.1 µM] (inactive)
Cc1nc(-n2[nH]c(=O)ccc2=O)sc1N=Nc1ccccc1,112% (inactive),101% (inactive),102% (inactive),102% (inactive),97.5% (inactive),104% (inactive),99.3% (inactive),99.8% (inactive),109% (inactive),97.7% (inactive)
O=C(N/N=C/c1ccc(O)cc1O)c1cccc(Nc2ccnc(C(F)(F)F)c2)c1,17.7% (inactive),21.6% (inactive),2.77% (active),41.3% (inactive),44.9% (inactive),11.8% (inactive),20.4% (inactive),8.62% (active),36.3% (inactive),-1.76% (active)
Cc1ccc2c(c1)C(C)Cc1c(ncnc1-n1cnc3cc(C)ccc31)N2C (stereo not given),10.9% (inactive),6.54% (active),76.9% (inactive),38.5% (inactive),21.3% (inactive),25.6% (inactive),2.2% (active),16.8% (inactive),25.6% (inactive),17.7% (inactive)
O=C(CC1(O)C(=O)Nc2ccc(Br)cc21)c1ccc(Cl)cc1 (stereo not given),107% (inactive),98.2% (inactive),103% (inactive),98.8% (inactive),96.4% (inactive),97.5% (inactive),106% (inactive),108% (inactive),88.1% (inactive),99.3% (inactive)
O=C1/C(=C/c2ccccc2)CN(C(=O)C(Cl)Cl)C/C1=C\c1ccccc1,-14.3% (active),2.57% (active),-38.5% (active),-3.43% (active),-35.2% (active),35.7% (inactive),-1.45% (active),-14.9% (active),25% (inactive),-27.6% (active)
O=C1C(=C(O)c2ccccc2)C(=O)c2ccccc21,104% (inactive),95.4% (inactive),103% (inactive),107% (inactive),135% (inactive),95.2% (inactive),105% (inactive),100% (inactive),108% (inactive),102% (inactive)
